# “And” between values parts separate entries of the source, which are not always exact repeats. Equal entries are not always repeated. A structure can be active in one record and inactive in another. The source made the active and inactive calls. The calls were made as follows: active = hit-call score of the fitted dose curve at least 0.9, where 1 is the maximum; inactive = score below 0.9.
# Experiments:
# [1] = ATG_E_Box_CIS: Attagene CIS-FACTORIAL HepG2 Assay for human Enhancer Box (E-box) (AID 2282936); details: HepG2 E-box cis-reporter transcription, actives raise or lower the signal
# In short: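 In this cell-based setup, HepG2 cells bearing transfected promoter-driven reporter units were exposed to chemicals for 24 h; reporter transcripts were amplified, 6-FAM-labelled, cut with HpaI and sized by capillary electrophoresis.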
# [2] = ATG_M_61_CIS: Attagene CIS-FACTORIAL HepG2 Assay for M61 Transcription Factor (Internal Marker) (AID 2282937); details: HepG2 Attagene CIS-FACTORIAL M61 internal marker reporter; actives raise or lower the signal
# In short: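 This endpoint serves as an internal background control within a multiplexed HepG2 cis-reporter panel. Cells are exposed for 24 h; reporter mRNA is amplified, fluorescently labelled and sized by capillary electrophoresis, with DMSO as negative control.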
# [3] = ATG_EGR_CIS: Attagene CIS-FACTORIAL HepG2 Assay for human Early Growth Response 1 (EGR1) (AID 2282938); details: HepG2 Attagene CIS-FACTORIAL EGR reporter mRNA; actives raise or lower the signal
# In short: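 HepG2, transient MRTU transfection (cis promoters), 24 h compound. RNA → RT (oligo-dT) → PCR → 6-FAM labelling → HpaI cut → CE fluorescence. Bidirectional fit, DMSO baseline.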
# [4] = ATG_M_19_CIS: Attagene CIS-FACTORIAL HepG2 Assay for M19 Transcription Factor (Internal Marker) (AID 2282939); details: HepG2 Attagene CIS-FACTORIAL M19 internal marker reporter; actives raise or lower the signal
# In short: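 Following a 24 h exposure, RNA from transfected HepG2 cells was reverse-transcribed, PCR-amplified with reporter-specific primers, end-labelled with 6-FAM and HpaI-digested before capillary separation. Values represent gain or loss versus DMSO.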
# [5] = ATG_Ets_CIS: Attagene CIS-FACTORIAL HepG2 Assay for human Erythroblast Transformation Specific (ETS) (AID 2282941); details: HepG2 ETS cis-reporter transcription, actives raise or lower the signal
# In short: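 RT-PCR/capillary electrophoresis fluorescence read-out of reporter mRNA; HepG2 transient multi-reporter transfection; 24 h compound exposure; gain or loss of signal fitted bidirectionally relative to DMSO.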
# [6] = biological target: Hepatocyte nuclear factor 3-beta (Homo sapiens) (UniProt Q9Y261); assay: ATG_FoxA2_CIS: Attagene CIS-FACTORIAL HepG2 Assay for human Forkhead box A2 (FOXA2) (AID 2282942); details: HepG2 cis-reporter transcription factor activity, 24 h; actives raise or lower the signal
# Sequence of Hepatocyte nuclear factor 3-beta (Homo sapiens) (Q9Y261 whole entry, looked up): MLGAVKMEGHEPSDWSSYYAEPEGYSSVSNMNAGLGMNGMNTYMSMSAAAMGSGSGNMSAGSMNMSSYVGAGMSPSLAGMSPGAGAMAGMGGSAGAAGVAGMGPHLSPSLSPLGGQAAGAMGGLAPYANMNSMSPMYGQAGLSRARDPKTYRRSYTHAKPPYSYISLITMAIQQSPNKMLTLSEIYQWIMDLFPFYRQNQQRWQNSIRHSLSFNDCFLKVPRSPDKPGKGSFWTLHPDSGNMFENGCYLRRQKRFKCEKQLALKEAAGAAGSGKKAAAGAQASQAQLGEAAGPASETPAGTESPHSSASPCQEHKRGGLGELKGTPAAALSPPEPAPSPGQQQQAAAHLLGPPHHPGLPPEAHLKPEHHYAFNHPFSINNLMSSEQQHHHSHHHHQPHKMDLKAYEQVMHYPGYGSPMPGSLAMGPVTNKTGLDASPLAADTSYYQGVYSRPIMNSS
# In short: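 Cells: HepG2, transient multiplex reporter transfection. Exposure 24 h. Detection: reporter-specific RT-PCR, fluorescent labelling, restriction digest, capillary electrophoresis. Analysis: bidirectional curve fit, DMSO as negative control.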
# [7] = ATG_FoxO_CIS: Attagene CIS-FACTORIAL HepG2 Assay for human Forkhead box O (FoxO) (AID 2282943); details: HepG2 Attagene cis-reporter, FoxO element, mRNA; actives raise or lower the signal
# In short: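 HepG2 cells transiently transfected with cis-element-driven reporter units report endogenous FoxO activity. After 24 h chemical exposure, reporter mRNA quantified by RT-PCR, fluorescent labeling, HpaI digestion and capillary electrophoresis; bidirectional fit versus DMSO.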
# [8] = ATG_GATA_CIS: Attagene CIS-FACTORIAL HepG2 Assay for human GATA Binding Protein (AID 2282944); details: HepG2 GATA cis-element reporter, Attagene multiplex mRNA; actives raise or lower the signal
# In short: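 DMSO serves as negative control and baseline for bidirectional fitting of reporter mRNA changes. HepG2 cells bearing transiently transfected cis-promoter reporters were exposed 24 h; transcripts detected via RT-PCR and capillary electrophoresis.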
# [9] = ATG_GLI_CIS: Attagene CIS-FACTORIAL HepG2 Assay for human Zinc Finger Protein GLI1 (AID 2282945); details: HepG2, Attagene cis-factorial reporter mRNA, GLI element; actives raise or lower the signal
# In short: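 Transiently transfected HepG2 cells report endogenous transcription factor activity via cis-element-driven reporter units. After 24 h compound exposure, reporter mRNA was measured by RT-PCR with capillary electrophoresis; bidirectional fitting against DMSO baseline.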
# [10] = ATG_ERE_CIS: Attagene CIS-FACTORIAL HepG2 Assay for Estrogen Response Element (ERE) (AID 2282940); details: HepG2 ERE cis-reporter, Attagene RNA transcript; actives raise or lower the signal
# In short: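 HepG2, transient cis-reporter units, 24 h exposure. RNA isolated, oligo(dT) RT, reporter-specific PCR, FAM extension, HpaI cut, CE detection. Gain/loss-of-signal vs DMSO.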
SMILES,AC50 [1],outcome [1],outcome [2],outcome [3],outcome [4],AC50 [5],outcome [5],outcome [6],outcome [7],outcome [8],AC50 [9],outcome [9],outcome [10],AC50 [3],AC50 [7],AC50 [8],AC50 [10],AC50 [6]
CCCCCCCC[Si](OCC)(OCC)OCC,48.4 µM (active),inactive,inactive,inactive,inactive,100 µM (active) and 75.6 µM (active),inactive,inactive,inactive,inactive,162 µM (active),inactive,–,–,–,–,–,–
Cc1cn([C@H]2C[C@H](N=[N+]=[N-])[C@@H](CO)O2)c(=O)[nH]c1=O,–,inactive,inactive,inactive,inactive,–,inactive,inactive,inactive,inactive,–,inactive,inactive,–,–,–,–,–
COc1cccc([C@H](O)C2CCN(CCc3ccc(F)cc3)CC2)c1OC,100 µM (active),–,inactive,inactive,inactive,–,inactive,inactive,inactive,–,–,inactive,inactive,–,–,–,–,–
CC(C)(c1cc(Br)c(O)c(Br)c1)c1cc(Br)c(O)c(Br)c1,–,inactive,inactive,–,inactive,–,inactive,inactive,inactive,inactive,49.8 µM (active) and 50.8 µM (active),–,–,47.1 µM (active) and 37.6 µM (active),58 µM (active),58.1 µM (active),–,–
Oc1ccccc1,–,inactive,inactive,inactive,inactive,–,inactive,inactive,inactive,–,–,inactive,–,–,–,–,–,–
c1ccc2ccccc2c1,–,inactive,inactive,inactive,inactive,–,inactive,inactive,inactive,–,–,inactive,inactive,–,–,–,–,–
CCCCCCCCCCCO,–,inactive,inactive,inactive,inactive,–,inactive,inactive,inactive,–,–,inactive,inactive,–,–,–,–,–
CCOC(=O)O[C@H](C)OC(=O)c1ccc2c(c1)cc(C(=O)NC1CCN(C(C)C)CC1)n2Cc1cc(-c2ccc(Cl)s2)on1,–,inactive,inactive,inactive,inactive,–,inactive,inactive,inactive,–,–,inactive,–,–,–,–,33 µM (active),–
C[C@]12CC[C@@H]3c4ccc(O)cc4CC[C@H]3[C@@H]1CCC2=O,–,inactive,inactive,inactive,inactive,–,inactive,inactive,inactive,–,–,inactive,–,–,–,–,–,–
CCCCCCCCOc1ccc(C(=O)c2ccccc2)c(O)c1,–,inactive,inactive,inactive,inactive,–,inactive,inactive,inactive,–,–,inactive,inactive,–,–,–,–,–
c1ccc2n[nH]nc2c1,–,inactive,inactive,inactive,inactive,–,inactive,inactive,inactive,–,–,inactive,–,–,–,–,–,–
CC(O)CC(C)(C)O (stereo not drawn),–,inactive,inactive,inactive,inactive,–,inactive,inactive,inactive,inactive,–,inactive,–,–,0.0124 µM (active),–,–,–
Cc1oc2c(NC(=O)c3c(Cl)cccc3Cl)cccc2c1C(C)(C)O,–,inactive,inactive,–,inactive,–,inactive,–,inactive,–,–,inactive,inactive,47.6 µM (active),–,–,–,27.3 µM (active)
O=C1O[C@H]([C@@H](O)CO)C(O)=C1O,–,inactive,inactive,inactive,inactive,–,inactive,inactive,inactive,inactive,–,inactive,–,–,–,–,–,–
CCCCCCCCN(C)CCCCCCCC,–,inactive,inactive,inactive,inactive,–,inactive,inactive,inactive,–,–,inactive,–,–,–,–,30.2 µM (active),–
CCN(Cc1cccnc1)C(=O)c1cccc(Cl)c1[C@]1(C)C(=O)N(Cc2ccc(OC)cc2OC)c2ccc(Cl)cc21,–,inactive,inactive,–,inactive,–,inactive,inactive,inactive,–,–,inactive,inactive,3.83 µM (active),–,–,–,–
CO[C@H]1/C=C/O[C@@]2(C)Oc3c(C)c(O)c4c(O)c(c(/C=N/N5CCN(C)CC5)c(O)c4c3C2=O)NC(=O)/C(C)=C\C=C\[C@H](C)[C@H](O)[C@@H](C)[C@@H](O)[C@@H](C)[C@H](OC(C)=O)[C@@H]1C,–,inactive,inactive,inactive,inactive,–,inactive,inactive,inactive,–,–,inactive,–,–,–,–,–,–
CN(C)c1ccc(C(=C2C=CC(=[N+](C)C)C=C2)c2ccc(N(C)C)cc2)cc1,2.88 µM (active),–,inactive,–,inactive,–,inactive,inactive,inactive,–,–,inactive,–,2.23 µM (active),–,–,1.01 µM (active),–
CC(=O)N1CCN(c2ccc(OC[C@H]3CO[C@](Cn4ccnc4)(c4ccc(Cl)cc4Cl)O3)cc2)CC1,54.6 µM (active),–,inactive,–,inactive,–,inactive,inactive,inactive,–,–,inactive,inactive,11.6 µM (active),–,–,–,–
CCCCCCCCCCCCO,–,inactive,inactive,inactive,inactive,–,inactive,inactive,inactive,–,–,inactive,inactive,–,–,–,–,–

# Source: PubChem BioAssay (EPA / NIEHS)
